Assay results reported in PubChem BioAssay AID488984 (The Scripps Research Institute Molecular Screening Center, 2010).
Unmarked numbers belong to inactive results. The source made the active and inactive calls. Cut-off read from the data, not from the text of the source: active = inhibition above about 55%; inactive = the rest.

System: SARS coronavirus 3C-like protease (3CLpro, nsp5)
Assay: blockers of SARS 3CLpro activity – biochemical, fluorescence, set 2, late-stage follow-up (AID 488984)
Settings: recombinant 3CLpro, fluorogenic peptide cleavage; at 100 µM; active compounds read high

| Structure (SMILES) | inhibition |
| --- | --- |
| CC(C)c1ccc(N(C(=O)Cc2cccnc2)C(C(=O)NC(C)(C)C)c2cccnc2)cc1 (configuration not stated) | 2.83% |
| CC(C)c1ccc(N(C(=O)c2cccc3c2CCCC3)C(C(=O)NC(C)(C)C)c2cccnc2)cc1 (configuration not stated) | -5.03% |
| CC(C)(C)NC(=O)C(c1ccsc1)N(C(=O)Cn1nnc2ccccc21)c1ccc(N)cc1 (configuration not stated) | 74.8% (active) |
| CC(C)(C)NC(=O)C(c1cccnc1)N(C(=O)Cc1cccc2ccccc12)C1CC1 (configuration not stated) | 2.44% |
| CC(C)(C)NC(=O)C(c1cccnc1)N(C(=O)Cc1c[nH]c2ccccc12)c1ccc(F)cc1 (configuration not stated) | 5.7% |
| CC(C)(C)NC(=O)C(c1cccnc1)N(C(=O)c1cccc2c1CCCC2)c1ccc(OCF)cc1 (configuration not stated) | 16% |
| CC(C)(C)NC(=O)C(c1cccnc1)N(C(=O)c1cccc2c1CCCC2)C1CC1 (configuration not stated) | 8.14% |
| CC(C)c1ccc(N(C(=O)c2ccc(C#N)cc2)C(C(=O)NC(C)(C)C)c2cccnc2)cc1 (configuration not stated) | -3.85% |
| CC(C)(C)NC(=O)C(c1ccsc1)N(C(=O)Cn1cnc2ccccc21)c1ccc(C(C)(C)C)cc1 (configuration not stated) | 1.78% |
| CC(C)(C)NC(=O)C(c1ccsc1)N(C(=O)c1n[nH]c2ccccc12)c1ccc(OC(F)F)cc1 (configuration not stated) | 14.3% |
| CC(C)(C)NC(=O)C(c1ccsc1)N(C(=O)c1ccc(C#N)cc1)c1ccc(F)cc1 (configuration not stated) | 17.4% |
| CC(C)(C)NC(=O)C(c1ccsc1)N(C(=O)Cn1nnc2ccccc21)c1ccc(NS(C)(=O)=O)cc1 (configuration not stated) | 89.5% (active) |
